In PubChem BioAssay:
Calls of active or inactive are those of the source. Unless noted, no stated cut-off is given here; in the data, active means inhibition above about 30%; inactive means the rest.

What was measured:
[1] = target: Nuclear receptor coactivator 3 (Homo sapiens) (UniProt Q9Y6Q9); experiment: SRC3 coactivator transcriptional activity inhibitors, confirmation, cell-based, luminescence, quadruplicate (AID 588792;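 active means mean inhibition over 43.08%, the solvent-only control mean plus 3 SD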;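 further: 0% = DMSO treated cells and 100% = gossypol at 36 µM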); settings: HEK293 GAL4-SRC3 luciferase reporter, at 3.6 µM, stronger effect = higher value
Chain of Nuclear receptor coactivator 3 (Homo sapiens) (Q9Y6Q9 whole entry, looked up, the tested form may be a part): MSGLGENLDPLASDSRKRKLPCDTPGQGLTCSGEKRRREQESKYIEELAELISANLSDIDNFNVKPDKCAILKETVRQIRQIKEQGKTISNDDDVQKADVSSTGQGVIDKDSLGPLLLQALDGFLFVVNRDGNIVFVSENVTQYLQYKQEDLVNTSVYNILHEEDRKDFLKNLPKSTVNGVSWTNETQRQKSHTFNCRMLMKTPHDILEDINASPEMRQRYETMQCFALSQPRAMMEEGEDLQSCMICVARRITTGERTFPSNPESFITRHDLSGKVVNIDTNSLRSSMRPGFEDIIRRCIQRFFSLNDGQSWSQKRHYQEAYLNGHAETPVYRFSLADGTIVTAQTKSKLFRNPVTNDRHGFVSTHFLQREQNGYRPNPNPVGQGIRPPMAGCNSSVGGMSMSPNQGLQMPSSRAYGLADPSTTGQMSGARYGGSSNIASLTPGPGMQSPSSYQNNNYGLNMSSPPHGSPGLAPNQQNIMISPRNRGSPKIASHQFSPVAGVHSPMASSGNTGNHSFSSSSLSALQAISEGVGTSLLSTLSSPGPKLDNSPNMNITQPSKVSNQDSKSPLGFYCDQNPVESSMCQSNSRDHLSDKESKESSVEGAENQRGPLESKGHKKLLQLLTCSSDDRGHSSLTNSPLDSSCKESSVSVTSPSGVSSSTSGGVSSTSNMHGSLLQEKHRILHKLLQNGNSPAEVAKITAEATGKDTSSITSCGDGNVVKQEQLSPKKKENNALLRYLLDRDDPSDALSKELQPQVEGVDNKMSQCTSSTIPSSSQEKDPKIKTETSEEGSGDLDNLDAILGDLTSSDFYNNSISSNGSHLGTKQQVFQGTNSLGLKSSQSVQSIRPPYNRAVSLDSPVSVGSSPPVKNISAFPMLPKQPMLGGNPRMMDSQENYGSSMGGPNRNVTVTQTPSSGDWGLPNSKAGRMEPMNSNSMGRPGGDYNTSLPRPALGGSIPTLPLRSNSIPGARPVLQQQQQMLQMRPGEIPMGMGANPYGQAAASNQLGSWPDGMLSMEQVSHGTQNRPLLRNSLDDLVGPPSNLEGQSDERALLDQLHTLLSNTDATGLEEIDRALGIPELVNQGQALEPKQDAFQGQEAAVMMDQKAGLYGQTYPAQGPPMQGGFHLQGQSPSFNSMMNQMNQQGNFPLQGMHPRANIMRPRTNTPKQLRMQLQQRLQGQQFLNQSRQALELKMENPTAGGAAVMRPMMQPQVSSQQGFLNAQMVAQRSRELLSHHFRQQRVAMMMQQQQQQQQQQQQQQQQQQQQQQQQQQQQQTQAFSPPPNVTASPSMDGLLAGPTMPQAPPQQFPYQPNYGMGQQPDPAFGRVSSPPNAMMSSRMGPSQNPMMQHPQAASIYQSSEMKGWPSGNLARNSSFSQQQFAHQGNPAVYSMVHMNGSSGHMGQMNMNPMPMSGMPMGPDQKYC

[2] = tested on: transactivating tegument protein VP16 (Human herpesvirus 1), Gal4-VP16 luciferase reporter; experiment: VP16 transactivation inhibitors, counter-screen for SRC3 inhibitor project, cell-based, luminescence, high throughput (AID 588794); settings: mammalian cells, VP16-driven luciferase reporter luminescence; at 3.6 µM; stronger effect = higher value
[3] = target: Nuclear receptor coactivator 1 (Homo sapiens) (UniProt Q15788); experiment: SRC1 coactivator transcriptional activity inhibitors, confirmation, cell-based, luminescence, quadruplicate (AID 588820;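 active means mean inhibition above 46.68%, the untreated control wells mean plus 3 SD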;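 further: 0% = DMSO wells and 100% = gossypol 36 µM treated wells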); settings: HEK293 GAL4-SRC1 luciferase reporter, at 3.6 µM, stronger effect = higher value
Chain of Nuclear receptor coactivator 1 (Homo sapiens) (Q15788 whole entry, looked up, the tested form may be a part): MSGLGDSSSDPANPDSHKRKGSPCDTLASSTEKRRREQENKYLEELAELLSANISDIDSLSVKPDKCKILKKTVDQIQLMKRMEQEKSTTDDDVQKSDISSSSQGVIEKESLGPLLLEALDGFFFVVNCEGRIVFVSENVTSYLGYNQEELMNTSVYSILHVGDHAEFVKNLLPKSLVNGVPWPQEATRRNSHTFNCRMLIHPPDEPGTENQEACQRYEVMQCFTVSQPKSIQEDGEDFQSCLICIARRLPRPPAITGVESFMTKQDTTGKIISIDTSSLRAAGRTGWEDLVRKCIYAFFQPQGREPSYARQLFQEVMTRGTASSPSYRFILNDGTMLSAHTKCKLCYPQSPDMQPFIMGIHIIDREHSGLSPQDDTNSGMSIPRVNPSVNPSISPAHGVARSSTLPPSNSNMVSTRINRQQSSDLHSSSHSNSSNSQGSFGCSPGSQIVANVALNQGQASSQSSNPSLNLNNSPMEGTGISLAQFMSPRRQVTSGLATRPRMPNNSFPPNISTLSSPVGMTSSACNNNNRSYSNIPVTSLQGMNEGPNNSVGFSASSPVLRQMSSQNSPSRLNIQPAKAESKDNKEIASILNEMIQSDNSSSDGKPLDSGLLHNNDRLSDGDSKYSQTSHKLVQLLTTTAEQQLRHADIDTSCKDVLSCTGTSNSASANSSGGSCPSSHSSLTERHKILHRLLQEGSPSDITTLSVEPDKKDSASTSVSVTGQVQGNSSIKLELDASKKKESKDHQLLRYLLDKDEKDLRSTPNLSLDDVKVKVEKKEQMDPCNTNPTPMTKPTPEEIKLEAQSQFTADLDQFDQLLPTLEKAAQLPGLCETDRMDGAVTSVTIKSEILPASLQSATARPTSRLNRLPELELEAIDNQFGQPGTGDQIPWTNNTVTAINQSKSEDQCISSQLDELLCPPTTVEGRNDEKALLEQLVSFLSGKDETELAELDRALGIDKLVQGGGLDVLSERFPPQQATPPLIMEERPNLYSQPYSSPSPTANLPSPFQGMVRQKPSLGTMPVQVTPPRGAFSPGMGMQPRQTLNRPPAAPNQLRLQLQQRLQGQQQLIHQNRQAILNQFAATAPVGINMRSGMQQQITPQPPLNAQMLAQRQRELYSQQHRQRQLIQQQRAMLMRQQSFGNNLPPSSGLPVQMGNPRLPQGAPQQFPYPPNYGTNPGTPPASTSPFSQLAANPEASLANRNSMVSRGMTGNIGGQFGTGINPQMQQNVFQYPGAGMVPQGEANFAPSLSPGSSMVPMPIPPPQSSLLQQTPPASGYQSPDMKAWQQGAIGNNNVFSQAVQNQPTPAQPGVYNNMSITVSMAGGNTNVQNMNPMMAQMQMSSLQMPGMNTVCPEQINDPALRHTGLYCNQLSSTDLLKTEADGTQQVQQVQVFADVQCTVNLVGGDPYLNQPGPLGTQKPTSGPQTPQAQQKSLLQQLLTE

[4] = VP16 transactivation inhibitors, counter-screen for SRC1 inhibitor project, cell-based, luminescence, high throughput (AID 588824; in the data active means inhibition above about 25%); settings: cell-based VP16 transactivation luciferase luminescence; at 3.6 µM; stronger effect = higher value
[5] = StAR promoter reporter inhibitors, counter-screen for LRH-1 inverse agonist project, cell-based, luminescence, high throughput (AID 651611; in the data active means inhibition above about 28%); settings: StAR promoter luciferase reporter counterscreen, at 3.6 µM, stronger effect = higher value
[6] = target: Nuclear receptor subfamily 5 group A member 2 (Homo sapiens) (UniProt O00482); experiment: LRH-1 (NR5A2) inverse agonists, retest, confirmation, cell-based, luminescence (AID 651613; in the data active means inhibition above about 42%;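 further: HEK293T cells co-transfected with LRH-1 and StAR promoter luciferase reporter; 0% = vehicle wells and 100% = parental cells lacking receptor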); settings: cell-based LRH-1 luciferase reporter, inverse agonism; at 3.6 µM; stronger effect = higher value
Chain of Nuclear receptor subfamily 5 group A member 2 (Homo sapiens) (O00482 whole entry, looked up): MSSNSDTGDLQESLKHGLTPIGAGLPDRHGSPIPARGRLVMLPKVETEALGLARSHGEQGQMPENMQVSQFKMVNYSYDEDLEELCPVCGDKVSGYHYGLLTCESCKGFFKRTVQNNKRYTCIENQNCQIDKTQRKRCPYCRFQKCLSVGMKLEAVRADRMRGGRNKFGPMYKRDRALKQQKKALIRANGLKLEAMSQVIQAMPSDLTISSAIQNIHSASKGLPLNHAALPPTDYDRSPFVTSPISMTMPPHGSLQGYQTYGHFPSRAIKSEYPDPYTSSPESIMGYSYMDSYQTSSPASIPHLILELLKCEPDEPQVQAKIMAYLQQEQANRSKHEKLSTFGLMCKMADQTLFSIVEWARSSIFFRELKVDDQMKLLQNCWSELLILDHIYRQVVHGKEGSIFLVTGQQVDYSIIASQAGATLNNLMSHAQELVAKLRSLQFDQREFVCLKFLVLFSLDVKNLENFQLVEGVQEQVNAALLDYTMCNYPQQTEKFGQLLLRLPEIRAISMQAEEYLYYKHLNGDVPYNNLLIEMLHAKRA

[7] = target: Steroidogenic factor 1 (Homo sapiens) (UniProt Q13285); experiment: SF1 (NR5A1) inverse agonists, counter-screen for LRH-1 inverse agonist project, cell-based, luminescence, high throughput (AID 651614; in the data active means inhibition above about 44%;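 further: cells cotransfected with StAR promoter reporter and SF1 expression vector; 0% = vehicle on cells with receptor and 100% = vehicle on cells lacking receptor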); settings: cell-based SF1 luciferase reporter, at 3.6 µM, stronger effect = higher value
Chain of Steroidogenic factor 1 (Homo sapiens) (Q13285 whole entry, looked up, the tested form may be a part): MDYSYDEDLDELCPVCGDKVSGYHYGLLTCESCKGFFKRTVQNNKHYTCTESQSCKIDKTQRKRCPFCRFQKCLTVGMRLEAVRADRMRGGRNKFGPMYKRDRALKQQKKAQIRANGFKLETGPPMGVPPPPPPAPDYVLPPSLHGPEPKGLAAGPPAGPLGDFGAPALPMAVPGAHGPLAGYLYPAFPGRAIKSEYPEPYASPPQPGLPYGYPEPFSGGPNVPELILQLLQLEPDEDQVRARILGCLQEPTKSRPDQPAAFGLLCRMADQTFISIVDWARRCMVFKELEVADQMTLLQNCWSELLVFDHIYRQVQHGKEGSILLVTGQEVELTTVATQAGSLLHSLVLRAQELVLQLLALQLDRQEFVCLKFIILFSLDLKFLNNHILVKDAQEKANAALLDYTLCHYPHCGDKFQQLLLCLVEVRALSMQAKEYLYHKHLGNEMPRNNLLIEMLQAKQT

[8] = VP16 transactivation reporter inhibitors, counter-screen for LRH-1 inverse agonist project, cell-based, luminescence, high throughput (AID 651615; in the data active means inhibition above about 33%); settings: Gal4-VP16 luciferase reporter cells, at 3.6 µM, stronger effect = higher value

Measured: inhibition

O=NN(CC(=O)NNc1ccccc1)CC(=O)NNc1ccccc1
active: [2] 29.9% | [4] 27.5% | [5] 37.4% | [6] 58.7% | [7] 53.1% | [8] 67.5%
inactive: [1] 22.6% | [3] 9.03%

N=c1c2c(n(Cc3ccc(Cl)c(Cl)c3)c3c1CCC3)CCCC2
active: [1] 44.7% | [2] 74.8% | [3] 62.8% | [4] 74.8% | [5] 61.2% | [6] 109% | [7] 84.6% | [8] 90.7%

O=C(NC(Nc1nc2ccc([N+](=O)[O-])cc2s1)(C(F)(F)F)C(F)(F)F)c1ccccc1Cl
active: [1] 65.5% | [2] 86.2% | [4] 86% | [5] 82.2% | [6] 103% | [7] 93.4% | [8] 89.8%
inactive: [3] 27.1%

O=C(/C=C/c1ccc(O)cc1)c1ccc(NC2=C(N3CCCCC3)C(=O)c3ccccc3C2=O)cc1
inactive: [1] 33.2% | [2] 26.1% | [3] 22.5% | [5] -1.86% | [7] 17.3%
active: [4] 36.1% | [6] 76.3% | [8] 67.4%

CCC(=O)Nc1cccc(C(=O)/C=C/c2cc(Br)ccc2OC)c1
active: [1] 70.8% | [2] 62.1% | [3] 60.6% | [4] 59.4% | [5] 81.2% | [6] 105% | [7] 94.1% | [8] 82.9%

Cc1ccc(S(=O)(=O)N(C)C)cc1NC(=O)c1cncc(Br)c1
inactive: [1] 22.1% | [2] 5.79% | [3] 8.59% | [4] 0.1% | [8] 19.7%
active: [5] 44.1% | [6] 43% | [7] 47.6%
